Active and inactive are the calls of the source.

In one experiment the target is Albumin (Bos taurus) (UniProt P02769). Briefly: compounds binding labelled BSA control protein – biochemical, small-molecule microarray, Alexa647 label, 635/667 nm fluorescence, artefact control for SMM control protein annotation, profiling panel (AID 1118).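 Also: score merges 667 nm emission intensity and signal-to-noise per printed compound spot.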 The following applies: BSA-A647 binding, fluorescence 635 nm, higher = more signal.
Experiment [1] is described as follows: probe aXIP binding to arrayed compounds – biochemical, NeuroSMM set, 635/667 nm fluorescence, primary screen (AID 1119).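 Also: probe is the protein aXip251-270 applied at 1 µg/mL to compound-printed slides; binding of probe to printed compounds measured as 667 nm fluorescence plus signal to noise.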 Particulars: small-molecule microarray, higher = more signal, called active from +8 up or from −8 down.
Experiment [2] in a line: probe aNOTCH3 binding on compound microarray – biochemical, small-molecule microarray, 635/667 nm fluorescence, primary screen (AID 1120).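 Also: probe is a biotin-tagged antibody raised against NOTCH3 rather than NOTCH3 protein; score merges spot fluorescence near 667 nm with spot signal to noise.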 The following applies: higher = more signal.
Experiment [3] is described as follows: probe aNOTCH2 binding on compound microarray – biochemical, small-molecule microarray, 635/667 nm fluorescence, primary screen (AID 1121).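 Also: score merges feature fluorescence read at 667 nm with its signal to noise.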 The following applies: higher = more signal.
The target in experiment [4] is Carbonic anhydrase 2 (Homo sapiens) (UniProt P00918). Briefly: compounds binding carbonic anhydrase 2 – biochemical, small-molecule microarray, Alexa647-labelled CAII, profiling panel (AID 1122). The following applies: CAII-A647 binding fluorescence, higher = more signal.
Experiment [5] is described as follows: COS7 lysate on small-molecule microarray, probe aHis, 635 nm (AID 1123).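 Also: z-score combines 667nm fluorescence intensity with signal-to-noise per printed compound spot.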 The following applies: COS7 cell lysate, fluorescence, higher = more signal.
A short description of experiment [6]: probe aLAP1 signal on lysate-treated microarray – cell lysate, small-molecule microarray, COS7 lysate, primary screen (AID 1124).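 Also: lysate comes from COS7 cells expressing LAP1 and is applied at 0.3 µg/mL; score merges spot fluorescence near 667 nm with signal-to-noise over triplicate slides.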 Particulars: probe aLAP1, fluorescence, higher = more signal.
The next experiment concerns Sam68 (KHDRBS1). Briefly: compounds binding KHDRBS1 protein – biochemical, small-molecule microarray, 635 nm fluorescence, primary screen (AID 1125).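 Also: score merges 667 nm channel intensity with signal to noise over triplicate slides.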 Particulars: higher = more signal.
The subject of experiment [7] is Chordin-like protein 2 (CHRDL2). Briefly: compounds binding chordin-like 2 – biochemical, small-molecule microarray, 635 nm fluorescence, primary screen (AID 1126).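 Also: printed compound slides probed with Chrdl2 protein at 4 µg/mL for 1 h at 4 C; score merges 667 nm emission intensity with signal to noise over three replicate slides.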 Particulars: fluorescence 635 nm, higher = more signal.
The target in experiment [8] is Concanavalin-A (Canavalia ensiformis) (UniProt P02866). Briefly: compounds binding concanavalin A lectin – biochemical, small-molecule microarray, Alexa647 label, 635 nm, artefact control for SMM control protein annotation, primary screen (AID 1127).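 Also: z combines 667 nm emission intensity with signal-to-noise across three replicate slides.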 The following applies: ConA-A647 binding fluorescence, higher = more signal.
Sequence of Concanavalin-A (Canavalia ensiformis) (P02866 whole entry, looked up): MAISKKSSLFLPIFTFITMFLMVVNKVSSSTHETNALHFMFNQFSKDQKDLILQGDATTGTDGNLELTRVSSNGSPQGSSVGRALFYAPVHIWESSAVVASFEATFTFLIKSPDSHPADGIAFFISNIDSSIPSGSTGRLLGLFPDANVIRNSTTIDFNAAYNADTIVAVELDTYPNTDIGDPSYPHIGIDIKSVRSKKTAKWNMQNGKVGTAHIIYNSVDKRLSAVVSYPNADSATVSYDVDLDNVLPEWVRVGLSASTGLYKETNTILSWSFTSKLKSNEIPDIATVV

Sequence of Albumin (Bos taurus) (P02769 whole entry, looked up): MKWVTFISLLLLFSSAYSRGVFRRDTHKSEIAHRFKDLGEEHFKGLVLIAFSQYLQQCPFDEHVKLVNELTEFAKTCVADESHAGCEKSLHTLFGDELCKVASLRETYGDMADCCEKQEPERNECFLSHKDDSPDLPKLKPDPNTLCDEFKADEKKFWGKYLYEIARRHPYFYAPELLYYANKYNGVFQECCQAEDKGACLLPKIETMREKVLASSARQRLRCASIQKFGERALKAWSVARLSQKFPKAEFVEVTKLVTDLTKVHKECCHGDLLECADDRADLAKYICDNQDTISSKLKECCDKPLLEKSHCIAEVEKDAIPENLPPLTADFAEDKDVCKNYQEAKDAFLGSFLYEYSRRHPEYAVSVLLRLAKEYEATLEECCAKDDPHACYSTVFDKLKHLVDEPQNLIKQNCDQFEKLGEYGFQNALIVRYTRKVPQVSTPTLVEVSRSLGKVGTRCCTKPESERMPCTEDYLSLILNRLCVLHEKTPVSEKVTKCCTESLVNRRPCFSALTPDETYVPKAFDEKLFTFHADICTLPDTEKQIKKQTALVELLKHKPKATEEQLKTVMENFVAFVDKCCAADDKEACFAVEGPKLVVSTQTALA

For `CC(C)=CCN[C@H](CO)c1ccccc1`, the composite z-score was -0.0472 with Albumin (Bos taurus); -0.0122 in [2]; -0.14 in experiment [3]; -0.115 in experiment [4]; 0.0524 in experiment [5]; -0.021 in experiment [6]. In addition, the composite z-score in the experiment on Sam68 (KHDRBS1) is -0.127; in experiment [7], 0.218; in experiment [8], 0.0857. The composite Z-score in [1] was -0.139 (inactive).

On to `CC(C)N1C(=O)c2ccccc2[C@](C)(C(=O)NCCN2CCOCC2)[C@@H]1c1ccc(CO)cc1`, for which the composite z-score with Albumin (Bos taurus) is 0.406; in [2] it was -0.0697; in [3] it was -0.195; in [4], 0.766; in experiment [5] it was 2.48; in experiment [6] it was 0.385. The composite z-score is 0.359 with Sam68 (KHDRBS1), -1.12 in [7] and -0.0721 in experiment [8]. For the same molecule, the composite Z-score in [1] was -0.523 (inactive).

Consider `O=C1[C@@]23C=C(Br)[C@H](C[C@@H]2CCOC3)[C@@]12CO2`, for which the composite z-score in the experiment with Albumin (Bos taurus) was -0.169; in [2] it was 0.146; in [3], -0.162; in experiment [4] it was -0.0433; in [5] it was -0.128; in experiment [6], 0.522. The composite z-score in the experiment on Sam68 (KHDRBS1) was found to be 0.166; in experiment [7], 0.518; in [8], 0.311. Further, in experiment [1], the composite Z-score is -0.775 (inactive).

With `CO[C@H]1O[C@H](CO)[C@@H](OC(=O)Nc2cccc(F)c2)[C@H](OC(=O)Nc2ccccc2)[C@@H]1OC(=O)Nc1ccccc1`, the composite z-score is 0.875 with Albumin (Bos taurus); 0.138 in experiment [2]; 0.003 in [3]; 0.555 in [4]; 2.54 in experiment [5]; 1.02 in experiment [6]. In addition, the results for the composite z-score (with Sam68 (KHDRBS1); in experiment [7]; in [8]) were 1.3, -0.219 and 0.724, respectively. Further, the composite Z-score in experiment [1] was 0.311 (inactive).

For `CC(=O)n1cc(C(O)C2C=CC3C(=O)N(c4ccccc4)C(=O)C3N2Nc2ccc([N+](=O)[O-])cc2)c2ccccc21` (stereo not given), the composite z-score turned out to be 0.932 with Albumin (Bos taurus); 0.0159 in [2]; 0.386 in experiment [3]; 0.778 in [4]; 2.22 in experiment [5]; 1.33 in experiment [6]. Besides, the results for the composite z-score (with Sam68 (KHDRBS1); in experiment [7]; in [8]) were 1.34, -1.4 and 0.823, respectively. Besides, the composite Z-score in experiment [1] is 0.406 (inactive).

`NC(=O)NCC#Cc1ccc2c(c1)[C@]1(C(=O)N2)[C@H](C(N)=O)[C@H]2C(=O)O[C@H](c3ccccc3)[C@H](c3ccccc3)N2[C@@H]1c1ccc(O)cc1`: the composite z-score is -0.0636 with Albumin (Bos taurus); 0.286 in experiment [2]; 0.668 in experiment [3]; 0.688 in experiment [4]; 3.15 in experiment [5]; 0.505 in experiment [6]. The figures for the composite z-score (in the experiment with Sam68 (KHDRBS1); in experiment [7]; in experiment [8]) were 0.652, -0.034 and -0.279, respectively. In experiment [1], the composite Z-score is 1.42 (inactive).

As for `COC(=O)[C@@]1(Cc2ccc(F)cc2)[C@H]2c3cc(C(=O)N(C)C)n(Cc4ccc(Cl)c(C(F)(F)F)c4)c3C[C@H]2CN1C(=O)c1ccccc1`, the composite z-score in the experiment with Albumin (Bos taurus) was found to be 1.03; in experiment [2] it was 0.405; in experiment [3] it was 0.266; in experiment [4] it was 0.77; in experiment [5] it was 3.26; in experiment [6], 1.05. The composite z-score in the experiment with Sam68 (KHDRBS1) was 1.31; in [7] it was -0.899; in [8] it was 1.15. Also, the composite Z-score in experiment [1] is 0.623 (inactive).

Take `C=CC[C@@]1(C(=O)NCCN2CCOCC2)N=C(c2ccc(OCCCO)cc2)O[C@@H]1c1ccccc1N=[N+]=[N-]`: the composite z-score with Albumin (Bos taurus) was 0.711; in experiment [2] it was -0.396; in experiment [3], -0.109; in [4] it was 0.716; in experiment [5], 1.62; in [6], 0.232. In addition, the composite z-score was 0.176 with Sam68 (KHDRBS1), 0.703 in experiment [7] and -0.572 in [8]. Also, in experiment [1], the composite Z-score was 0.346 (inactive).

For the molecule `NC(=O)[C@@H]1[C@H]2C(=O)O[C@H](c3ccccc3)[C@H](c3ccccc3)N2[C@H](c2ccc(O)cc2)[C@@]12C(=O)Nc1ccccc12`, the composite z-score with Albumin (Bos taurus) is 0.257; in experiment [2], -0.288; in [3], -0.155; in [4], 0.75; in experiment [5], 2.37; in experiment [6] it was 0.691. In addition, the values for the composite z-score (with Sam68 (KHDRBS1); in experiment [7]; in experiment [8]) were 0.203, -1.73 and -0.161, respectively. Besides, the composite Z-score in experiment [1] was -0.622 (inactive).

Take `COc1ccc(CCNC(=O)[C@@]2(Sc3ccc(C)cc3)CC(=O)N(C3Cc4ccccc4C3)[C@@H]2c2ccc(CO)cc2I)cc1`: the composite z-score is -0.101 with Albumin (Bos taurus); 0.0425 in experiment [2]; -0.192 in experiment [3]; 0.729 in experiment [4]; 1.17 in experiment [5]; -0.286 in experiment [6]. Besides, the composite z-score with Sam68 (KHDRBS1) was 0.608; in experiment [7] it was -0.235; in experiment [8], -1.26. In experiment [1], the composite Z-score was -0.235 (inactive).

With `COC(=O)[C@@]1(Cc2ccc(OC)cc2)[C@@H]2C(=CC(=O)[C@H]2CC(=O)C(=O)N2CCCC2)CN1C(=O)c1ccccc1`, the composite z-score in the experiment with Albumin (Bos taurus) is 0.826; in experiment [2], 0.132; in experiment [3] it was -0.152; in [4], 0.558; in experiment [5], 2.23; in experiment [6], 0.0014. Moreover, the composite z-score in the experiment with Sam68 (KHDRBS1) is -0.685; in experiment [7], -0.694; in experiment [8], 0.0351. Besides, the composite Z-score in [1] is -0.0056 (inactive).

In the case of `COCCOC(=O)N1C(=O)[C@@]2(c3cc(C#CCC(C(=O)OC)C(=O)OC)ccc31)[C@H](c1ccccc1OCCO)N1[C@H](c3ccccc3)[C@H](c3ccccc3)OC(=O)[C@H]1[C@@H]2C(=O)N1CCN(c2ncccn2)CC1`, the composite z-score with Albumin (Bos taurus) is 0.846; in experiment [2], 0.225; in [3], -0.0249; in [4], 0.499; in experiment [5], 1.66; in experiment [6], 0.596. The composite z-score in the experiment on Sam68 (KHDRBS1) amounted to 1.31; in experiment [7], 1.04; in experiment [8], 1.12. Besides, the composite Z-score in [1] is 0.347 (inactive).

Turning to `C=CCOC(=O)[C@H]1[C@@H]2C(=O)O[C@@H](c3ccccc3)[C@@H](c3ccccc3)N2[C@@H](c2ccc(OCCOC(=O)[C@H]3C[C@H]4C(=O)N[C@@H](CCCCNC(C)=O)C(=O)N4[C@H]3c3cccc(OCCO)c3)cc2)[C@]12C(=O)Nc1ccccc12`, the composite z-score with Albumin (Bos taurus) is -0.168; in [2], -0.0026; in [3], -0.114; in experiment [4] it was 0.392; in experiment [5], 2.16; in experiment [6], 0.168. In addition, the composite z-score with Sam68 (KHDRBS1) amounted to 1.25; in [7], 1.31; in experiment [8], 1.15. The composite Z-score in experiment [1] was 0.93 (inactive).

Turning to `O=C(NC1CC1)[C@@H]1c2ccccc2C(=O)N(Cc2ccccc2Cl)[C@H]1c1ccc(CO)cc1`, the composite z-score in the experiment with Albumin (Bos taurus) was -0.243; in [2] it was 0.0765; in [3], -0.0411; in experiment [4], 0.633; in [5] it was 2.33; in experiment [6] it was 0.108. The composite z-score in the experiment on Sam68 (KHDRBS1) amounted to 1.33; in [7], 0.516; in [8], 1.02. For the same molecule, the composite Z-score in experiment [1] was 0.0965 (inactive).

Take `CCOC(=O)C[C@H]1[C@H](OC(=O)c2ccc(C(=O)c3ccccc3)cc2)[C@@H](NC(=O)c2ccc3ccccc3c2)c2cc(OCCCO)ccc2N1C(=O)Cc1ccc(OC)cc1`: the composite z-score in the experiment with Albumin (Bos taurus) is 0.638; in [2], -0.0932; in experiment [3], -0.149; in experiment [4], 0.009; in [5] it was 0.899; in [6] it was 0.0147. Moreover, the composite z-score is 0.484 in the experiment with Sam68 (KHDRBS1), -0.197 in [7] and 0.114 in experiment [8]. Also, the composite Z-score in experiment [1] was -0.68 (inactive).

`Cc1ccc(N2C(=O)c3ccccc3[C@@H](C(=O)NC3CC3)[C@@H]2c2ccc(CO)cc2)nc1`: the composite z-score with Albumin (Bos taurus) was -0.301; in [2], -0.481; in experiment [3], -0.165; in [4], 0.677; in [5], -0.663; in experiment [6], 0.653. The composite z-score with Sam68 (KHDRBS1) was -2.27; in [7], -1.97; in [8], -0.616. For the same molecule, the composite Z-score in experiment [1] is -0.648 (inactive).

Source of the values: PubChem BioAssay.
